# In PubChem BioAssay:
# The source made the active and inactive calls.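 The calls were made as follows: active = compounds killing one labelled cell type while sparing the other, by normalised counts and ratio limits, not self-fluorescent; inactive = the rest.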
# Test: differential killing of epithelial or mesenchymal cells, primary screen, imaging, PC-3E GFP, TEM4-18 mCherry, co-culture (AID 1345086);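 also: cells exposed to compound for 72 h before imaging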;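 as to red/green cell ratio (normalised): normalised mesenchymal count divided by normalised epithelial count so high means epithelial killing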
# Settings: imaging cell counts, at 1 µM; for red/green cell ratio (normalised): actives lie on both sides, counts scaled to control wells, 1 = unselective
# [1] = measured here: epithelial PC-3E GFP cell survival
# [2] = measured here: mesenchymal TEM4-18 mCherry cell survival
Compound,red/green cell ratio (normalised),normalised cell number [1],normalised cell number [2]
CC1CN(c2c(F)c(N)c3c(=O)c(C(=O)O)cn(C4CC4)c3c2F)C[C@H](C)N1 (stereo partly specified),0.99 (inactive),1.03,1.02
OCCN1C[C@H](O)[C@@H](O)C(O)C1CO (stereo partly specified),1.19 (inactive),1.01,1.21
COC(=O)/C=C/C(C)=C/C=C/C(C)=C/C=C/C=C(C)/C=C/C=C(C)/C=C/C(=O)O,0.81 (inactive),1.29,1.05
COc1cc([C@@H]2c3cc4c(cc3[C@H](O)C3COC(=O)[C@H]32)OCO4)cc(OC)c1OC (stereo partly specified),1.4 (inactive),0.16,0.22
CC(=O)OCC1O[C@H](Sc2ccc(C)cc2)[C@@H]2[C@@H](OC(=O)N2C(=O)OCc2ccccc2)C1OC(C)=O (stereo partly specified),0.78 (inactive),1.24,0.96
CC(=O)OCC1O[C@@H](OC(C)=O)C(NC(=O)OCc2ccccc2)[C@@H](OC(C)=O)C1OC(C)=O (stereo partly specified),0.94 (inactive),1.16,1.09
O=C[C@H](O)[C@@H](O)[C@H](O)CO,0.99 (inactive),0.97,0.97
Nc1nc2ncc(CNc3ccc(C(=O)NC(CCC(=O)O)C(=O)O)cc3)nc2c(=O)[nH]1 (stereo unspecified),1.18 (inactive),1.04,1.23
COC1C(O)C(O)C(O)[C@@H](O)C1O (stereo partly specified),1.11 (inactive),0.95,1.05
O=C(NCC1O[C@@H](OC2C(NC(=O)OCc3ccccc3)C[C@@H](NC(=O)OCc3ccccc3)[C@H](OC3OC(COS(=O)(=O)O)[C@@H](OS(=O)(=O)O)[C@H](NC(=O)OCc4ccccc4)[C@H]3OS(=O)(=O)O)[C@H]2OS(=O)(=O)O)[C@H](OS(=O)(=O)O)[C@@H](OS(=O)(=O)O)C1OS(=O)(=O)O)OCc1ccccc1 (stereo partly specified),1.03 (inactive),0.88,0.91
O=C(O)c1cn(C2CC2)c2cc(N3CCN(c4ccc(Cl)cc4Cl)CC3)c(F)cc2c1=O,0.98 (inactive),1,0.98
O=C(O)[C@@H](S)[C@@H](S)C(=O)O,1.16 (inactive),0.95,1.1
C[C@@H]1O[C@@H](O[C@H]2[C@@H](Oc3cc(O)c4c(c3)O[C@H](c3ccc(O)cc3)CC4=O)O[C@H](CO)[C@@H](O)[C@@H]2O)[C@H](O)[C@H](O)[C@H]1O,1.11 (inactive),0.94,1.04
CCO[C@H]1OC(C(=O)OC)C(OC(=O)CCC(=O)O)[C@H](OC(=O)c2ccccc2)[C@@H]1OC(=O)c1ccccc1 (stereo partly specified),0.91 (inactive),1.18,1.07
O=C(O)CCC(=O)OC1C(CO)O[C@H](Sc2ccccc2)[C@H]2NC(=O)O[C@@H]12 (stereo partly specified),1.26 (inactive),0.84,1.06
C=C1C[C@]23C[C@@]1(O)CC[C@H]2[C@@]12C=C[C@H](O)[C@](C)(C(=O)O1)[C@H]2[C@@H]3C(=O)O,1.1 (inactive),0.93,1.02
C[C@@H]1C[C@H](O)[C@@H](O)CO1,0.94 (inactive),1.12,1.05
CC/C=C\[C@H](O)[C@H](O)C1=C(C)C(=O)[C@]2(O1)C(=O)N[C@@](OC)(C(=O)c1ccccc1)[C@@H]2O,1.21 (inactive),0.79,0.95
CC1CCC2OC2C/C=C/C(=O)c2c(O)cc(O)cc2CC(=O)O1 (stereo unspecified),0.83 (inactive),0.88,0.73
COc1cc(O)c2c(c1)C(=O)C1=C(C2=O)C(OC)OC1 (stereo unspecified),1.02 (inactive),0.9,0.92
O=c1cc(-c2ccccc2)oc2ccc(O)cc12,1.07 (inactive),0.91,0.97
COC(=O)CNC(=O)c1ccc([C@H](O)c2ccccc2)cn1,0.87 (inactive),1,0.87
